# Compounds with a hit are over-represented: about 1.8% of the library has one in this group of screens.
# EWS-Fli block – EWS/Fli-driven NR0B1 reporter inhibitors, primary screen, A673 cells, NR0B1 luciferase, luminescence, MLPCN library | viability-normalised | inhibition, % at 12.6 µM | 350,000 tested, 0.67% active | AID 651661, 2012;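 active = mean inhibition of at least 50% after viability correction, with every replicate also passing that limit; inconclusive = mean reaches 50% but only one of two replicates passes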;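 note: firefly luciferase signal divided by Alamar Blue viability fluorescence both relative to DMSO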
# INS-1E GSIS act – GLuc luminescence reporter in INS-1E cells, primary screen for activators of glucose-dependent secretion of insulin | INS-1E GLuc reporter insulin secretion, 2-3 h | activation, % at 16.6 µM | 370,000 tested, 0.61% active;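 active = lowest replicate activation of at least 40%, so every replicate reaches that level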;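 note: 0% = median of neutral control wells and 100% = median of IBMX positive control wells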
# CFTR F508del cor – F508del CFTR correction, initial screen, CFBE line, single point; 350,000 tested, 0.36% active; activity (quench increase), % at 7.58 µM; CFBE cells, YFP halide quenching; stimulated with forskolin plus potentiator P3; % fluorescence drop versus neutral controls; AID 720511, 2013;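 active = mean added fluorescence quench of at least 8% versus neutral control, with both replicates also reaching 8%; inconclusive = only one of the mean or replicate conditions met; inactive = mean below 8% and not both replicates reaching 8%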;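 note: cells transiently co-express mutant CFTR-F508del with the halide-sensitive YFP; corrector assay measuring rescue of mutant channel to the surface after 24 h compound exposure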
# RAD52 inh – RAD52 DNA annealing inhibitors, primary screen, biochemical, FRET, single point, set 2. inhibition, % at 18.7 µM. DNA repair protein RAD52 homolog (Homo sapiens), P43351. 360,000 tested, 0.46% active. recombinant RAD52 DNA annealing, FRET fluorescence;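 active = every replicate showing at least 50% inhibition; inconclusive = mean inhibition at least 50% but not in every replicate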
# Target sequence (P43351 whole entry, looked up): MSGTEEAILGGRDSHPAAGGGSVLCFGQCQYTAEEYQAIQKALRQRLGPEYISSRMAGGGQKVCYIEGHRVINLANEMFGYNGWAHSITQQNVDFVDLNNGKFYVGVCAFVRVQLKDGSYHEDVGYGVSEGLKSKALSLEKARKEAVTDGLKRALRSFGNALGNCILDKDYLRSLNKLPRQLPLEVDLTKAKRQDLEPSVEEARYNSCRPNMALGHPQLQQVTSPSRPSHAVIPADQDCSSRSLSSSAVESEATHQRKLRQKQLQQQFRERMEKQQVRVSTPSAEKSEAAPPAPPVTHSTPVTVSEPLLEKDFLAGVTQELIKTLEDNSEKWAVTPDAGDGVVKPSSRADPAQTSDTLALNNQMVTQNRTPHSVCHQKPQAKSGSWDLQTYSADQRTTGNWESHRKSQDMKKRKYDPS
# LGR2 inh – inhibitors of bursicon-induced LGR2 CRE-luciferase signal, primary screen, cell-based, HEK293, CRE-luciferase reporter, bursicon stimulation; Drosophila bursicon receptor LGR2 (rickets); bursicon-stimulated, 4 h; inhibition, % at 9.99 µM; 380,000 tested, 0.35% active; AID 720647, 2013;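 active = drop in luminescence signal, shown as inhibition above about 50% in the replicate tests, limit read from the data, passing the limit was not always enough; inconclusive = probably only some replicates passing the limit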;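 note: agonist challenge used bursicon conditioned medium at about half maximal strength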
# RAD54 inh – inhibitors of human RAD54 branch migration, primary screen, biochemical, fluorescence, single point; inhibition, % at 10.4 µM; RAD54 Holliday junction branch migration, FAM/BHQ fluorescence; 360,000 tested, 0.14% active; DNA repair and recombination protein RAD54-like (Homo sapiens), Q92698;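 active = mean normalized replicate activity at least 40 and at least half of replicates scoring 40 or more; inconclusive = only one of the two criteria met; inactive = mean below 40 and under half of replicates reaching 40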;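 note: 0% = median of neutral control wells and 100% = median of positive control wells; inhibitors cause a drop in the FAM fluorescence signal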
# Numbers without * were called inactive; ? = inconclusive; · = no result shown; + = active, no number; ! = not active in a repeat.
SMILES,EWS-Fli block,INS-1E GSIS act,CFTR F508del cor,RAD52 inh,LGR2 inh,RAD54 inh
Cc1ccc2nc(-c3ccc(NC(=O)CCS(=O)(=O)c4ccccc4)cc3)sc2c1,70*,5,2,-65,-57,·
COc1ccc2nc(C)cc(SCC(=O)Nc3c(C)cc(C)cc3C)c2c1,·,7,·,·,-5,-7
CCCCNC(=O)CCC(=O)Nc1ccc2nc(N3CCN(C)CC3)cc(C)c2c1,-6,12,0,-2,-8,6
COc1ccccc1N(C(C)=O)C1=C(Cl)C(=O)c2ccccc2C1=O,56*,·,-7,-5,?,4
COc1cc(/C=C/C(=O)c2ccc3c(c2)OCO3)cc(Cl)c1O,-11,-15,9.7*,-82,9,-74
CC1(C(=O)NCc2ccco2)Cc2c(-c3ccccc3)ccnc2O1 (centres undefined),59*,-6,7,-12,2,-3
O=C(Nc1cccc(C(=O)O)c1)Nc1cccc2ccccc12,6,4,-5,-10,-6,8
CCOc1ccc(CCNC(=O)CSC(=S)N2CCCC2)cc1OCC,-8,41*,2,-15,15,10
COc1cccc(N2CCN(C(=O)c3ccc(CS(=O)c4ccccc4C)o3)CC2)c1 (centres undefined),58*,-3,5,-3,-2,-2
C/C(Cl)=C\Cn1c(O)c(N=NC(N)=S)c2ccccc21,57*,25,0,-18,14,·
COc1cc([C@@H]2c3cc4c(cc3[C@H](O)[C@H]3COC(=O)[C@H]23)OCO4)cc(OC)c1OC,72*,·,-1,12,-58,-5
Cc1ccnc(NC(=O)c2ccccc2NC(=O)c2ccccc2)c1,-8,3,3,1,-11,-11
O=C(O)CSc1nnc(-c2ccncc2)n1C1CCCCC1,·,·,·,·,·,-17
C[C@@H]1CN([C@@H](C)CO)C(=O)Cc2cc(NS(=O)(=O)c3cccs3)ccc2O[C@H]1CN(C)S(=O)(=O)c1cn(C)cn1,-9,8,-1,8,2,1
CCOc1ccccc1-c1noc(CCC(=O)Nc2cccnc2)n1,-5,6,0,-3,-2,8
COc1cccc(NC(=O)Nc2ccc3c(c2)OC[C@H](C)NC[C@@H](C)[C@@H](OC)CN(C)C3=O)c1,-10,-2,0,74*,-4,-6
COC(=O)c1cccc(NC(=O)c2cc3ccccc3o2)c1,84*,·,-1,-12,·,4
CCN(CC)C(=O)c1cccc(-c2csc(C(O)c3ccco3)n2)c1 (centres undefined),8,·,-2,6,-31,-9
Cc1cc(N2CCN(C)CC2)nc2ccc(NC(=S)N3CCN(c4ccc(F)cc4)CC3)cc12,12,-29,-1,-6,-15,-3
Cc1ccc(N(CCC#N)C(=O)CCl)cc1C,72*,1,1,-3,-1,-4
CCN(CC)S(=O)(=O)c1cccc(C(=O)OCC(=O)c2ccc3c(c2)NC(=O)CO3)c1,·,·,·,·,·,0
CCn1nnc(NC(=O)c2sc3ccccc3c2Cl)n1,·,43*,·,·,-34,7
Cc1cc(N2CCN(Cc3nc(-c4ccc(F)cc4)oc3C)CC2)cc(C)n1,-24,8,-4,0,-9,·
O=C(Nc1ccccc1C(=O)N/N=C/c1ccccc1)c1ccco1,-51,93*,1,-4,-22,-1
Cc1cccc(NC(=O)Nc2ccccn2)c1C,-94,5,3,0,-53,-8
SMILES,EWS-Fli block,INS-1E GSIS act,CFTR F508del cor,RAD52 inh,LGR2 inh,RAD54 inh
COc1ccc(S(=O)(=O)N(C)c2ccc(C(=O)N3CCCC3)cc2)cc1OC,4,43*,-1,9,-23,1
CCOc1ccc(C(=O)Nc2cccc(C(=O)O)c2)cc1Cl,40,-10,-1,-5,76*,·
CC(C)[C@H](N)C(=O)N[C@H]1CCC2C3CC=C4C[C@@H](O)CC[C@]4(C)C3CC[C@@]21C (some centres undefined),53*,28,0,18,-3,-4
CO[C@H]1CN(C)C(=O)c2cc(NC(=O)c3ccc(-c4ccccc4)cc3)ccc2OC[C@@H](C)NC[C@@H]1C,2,·,-6,43,22,17
COc1cccc(NC(=O)Nc2ccc3c(c2)OC[C@H](C)NC[C@@H](C)[C@H](OC)CN(C)C3=O)c1,-3,10,1,26,-2,-5
CCS(=O)(=O)N1CC2(C1)CN(S(=O)(=O)c1cccc(OC)c1)[C@H](CO)c1[nH]c3cc(OC)ccc3c12,10,-19,2,-13,5,·
O=C(O)c1cccc(COc2ccc(CO)cc2Cl)c1,89*,8,-2,-16,100*,·
CC(=O)Nc1ccc(NC(=O)CN(C)CCC#N)cc1,·,·,·,·,·,6
CSCCC1Nc2ccc(S(=O)(=O)N3CCOCC3)cc2NC1=O (centres undefined),0,8,-1,-23,0,·
O=C(O)C(c1ccccc1)C1CCCCC1O (centres undefined),-11,14,-3,-4,20,2
O=C(Cc1ccccc1)Nc1cccc(N2C(=O)C=CC2=O)c1,17,59*,-12,-16,2,·
COc1cc(CN2[C@@H]3CNC[C@H]2C3c2ccc(/C=C/c3ccccc3)cc2)cc(OC)c1 (some centres undefined),14,49*!,-2,45,-11,·
Cc1ccc2c(c1)c1c3n2CCN(CC(N)=O)C3CCC1 (centres undefined),5,-7,-21,-7,-40,4
O=C(/C=C/c1ccccc1Cl)N1CCOCC1,-30,12,0,-10,-26,6
Nc1ccc2c3c(cccc13)C(=O)N(c1ccccc1)C2=O,-18,27,33*,-433,2,·
COc1cccc(CN(C)C(=O)c2cc(-c3ccc(OC)c(OC)c3)nc3ccccc23)c1,·,19,1,-20,0,7
COc1ccc2c3c(n(C)c2c1)[C@@H](CO)NCC31CN(Cc2ccc(Cl)cc2)C1,9,2,-2,·,7,·
CC(Oc1ccc(Cl)cc1)C(=O)NCCN1C(=O)S/C(=C\c2cccnc2)C1=O (centres undefined),·,-25,·,·,0,·
COc1ccc(NC(=O)N2CCCCN3[C@H](CO)[C@@H](c4ccc(C#Cc5ccccc5)cc4)[C@H]3C2)cc1,5,·,0,70*,·,-1
O=C(NCCN1CCOCC1)c1ccc(Cl)c(Cl)c1,-4,-6,-5,-7,4,3
CCOC(=O)CSC1=C(C#N)C(c2ccc(C)s2)CC(=O)N1 (centres undefined),27,-1,8.6*,-7,-12,-2
